{"source": "PubChem BioAssay (EPA / NIEHS)", "note": "Activity calls are given as the source filed them. The calls were made as follows: active = hit-call score of the fitted dose curve at least 0.9, where 1 is the maximum; inactive = score below 0.9."}
{"biological_target": "Transcription factor Sp1 (Homo sapiens) (UniProt P08047)", "sequence (P08047 whole entry, looked up)": "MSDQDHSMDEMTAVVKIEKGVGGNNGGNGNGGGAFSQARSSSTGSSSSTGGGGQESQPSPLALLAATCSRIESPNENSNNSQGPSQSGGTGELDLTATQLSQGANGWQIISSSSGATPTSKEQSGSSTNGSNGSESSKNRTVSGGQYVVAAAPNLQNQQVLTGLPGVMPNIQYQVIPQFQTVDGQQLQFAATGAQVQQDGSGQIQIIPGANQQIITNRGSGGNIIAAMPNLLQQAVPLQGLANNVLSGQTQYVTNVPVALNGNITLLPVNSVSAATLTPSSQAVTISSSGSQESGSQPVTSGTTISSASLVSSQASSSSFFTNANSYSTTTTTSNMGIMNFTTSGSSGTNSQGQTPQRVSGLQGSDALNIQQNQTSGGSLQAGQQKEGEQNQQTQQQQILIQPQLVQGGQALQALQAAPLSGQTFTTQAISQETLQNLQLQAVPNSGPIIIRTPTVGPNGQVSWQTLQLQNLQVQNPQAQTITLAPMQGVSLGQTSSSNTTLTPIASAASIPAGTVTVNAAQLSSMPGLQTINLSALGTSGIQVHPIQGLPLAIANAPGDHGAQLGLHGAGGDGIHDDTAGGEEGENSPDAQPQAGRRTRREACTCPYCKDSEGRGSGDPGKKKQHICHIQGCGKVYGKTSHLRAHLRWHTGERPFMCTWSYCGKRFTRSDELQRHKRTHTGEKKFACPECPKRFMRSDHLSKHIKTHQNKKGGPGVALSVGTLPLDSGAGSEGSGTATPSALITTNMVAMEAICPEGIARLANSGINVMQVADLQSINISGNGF", "assay": "ATG_Sp1_CIS: Attagene CIS-FACTORIAL HepG2 Assay for human Specificity Protein 1 (Sp1) (AID 2282961)", "settings": "HepG2 Sp1 cis-reporter transcription, actives raise or lower the signal", "how_it_was_run": "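Sp1-driven reporter mRNA, read as capillary electrophoresis fluorescence after RT-PCR, in transiently transfected HepG2 cells dosed for 24 h; signal change in either direction relative to DMSO.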"}
{"molecule": "CCOc1ccccc1OCC", "outcome": "inactive"}
{"molecule": "c1ccc2[nH]ccc2c1", "outcome": "inactive"}
{"molecule": "CC(=O)O[C@H](CC(=O)[O-])C[N+](C)(C)C", "outcome": "inactive"}
{"molecule": "CCN(CC)c1ccc(C(=C2C=CC(=[N+](CC)CC)C=C2)c2ccc(S(=O)(=O)O)cc2S(=O)(=O)[O-])cc1", "outcome": "inactive"}
{"molecule": "CCCCCCCCCCCCCOS(=O)(=O)O", "outcome": "inactive"}
{"molecule": "[Ca+2]", "outcome": "inactive"}
{"molecule": "c1cc(C(c2ccc(OCC3CO3)cc2)c2ccc(OCC3CO3)cc2)ccc1OCC1CO1", "note": "(stereo not drawn)", "AC50": "100 µM (active)"}
{"molecule": "CCn1c2ccccc2c2cc(N)ccc21", "outcome": "inactive"}
{"molecule": "C=C[C@@H](C)CCC=C(C)C", "outcome": "inactive"}
{"molecule": "O=C(O)CN(CCN(CC(=O)O)CC(=O)O)CCN(CC(=O)O)CC(=O)O", "outcome": "inactive"}
{"molecule": "COC(=O)OC", "outcome": "inactive"}
{"molecule": "Cc1c(Cl)c(=O)oc2cc(O)ccc12", "AC50": "26.8 µM (active)"}
{"molecule": "O=Cc1ccc(F)cc1", "outcome": "inactive"}
{"molecule": "C=C(C)C(=O)O", "outcome": "inactive"}
{"molecule": "CC(C)OP(=O)(CP(=O)(OC(C)C)OC(C)C)OC(C)C", "outcome": "inactive"}
{"molecule": "CCCCOCCOCCOCCOCCO", "outcome": "inactive"}
{"molecule": "COc1ccc(Nc2ccccc2)c(C)c1", "outcome": "inactive"}
{"molecule": "CCCC(C)C=O", "note": "(stereo not drawn)", "outcome": "inactive"}
{"molecule": "CC(=O)Nc1ccccc1O", "outcome": "inactive"}
{"molecule": "COc1cc(C(C)(C)C)c(O)c(C(C)(C)C)c1", "outcome": "inactive"}
{"molecule": "CCCC(=O)C(C)=O", "outcome": "inactive"}
{"molecule": "O=C(O)c1cn(C2CC2)c2cc(N3CCNCC3)c(F)cc2c1=O", "outcome": "inactive"}
{"molecule": "Cc1ccc2ccccc2n1", "outcome": "inactive"}
{"molecule": "CC(C)=CCCC(C)=CCCC(C)=CCO", "outcome": "inactive"}
{"molecule": "O=C(Nc1ccccc1)c1cc([N+](=O)[O-])ccc1Cl", "outcome": "inactive"}
{"molecule": "N#Cc1ccccc1", "outcome": "inactive"}
{"molecule": "C[C@H]1C[C@@H]2[C@H]([C@@H](O)C[C@@]3(C)[C@H]2CC[C@]3(O)C(=O)CO)[C@@]2(C)C=CC(=O)C=C12", "outcome": "inactive"}
{"molecule": "COCCOCCOCCOCCOCCO", "outcome": "inactive"}
{"molecule": "O=C(O)CCCCC1CCSS1", "note": "(stereo not drawn)", "outcome": "inactive"}
{"molecule": "C#C[C@]1(O)CC[C@H]2[C@@H]3CCC4=Cc5oncc5C[C@]4(C)[C@H]3CC[C@@]21C", "AC50": "57.6 µM (active)"}
{"molecule": "O=C(O)COCCN1CCN(C(c2ccccc2)c2ccc(Cl)cc2)CC1", "note": "(stereo not drawn)", "outcome": "inactive"}
{"molecule": "CCCCN", "outcome": "inactive"}
{"molecule": "COC(=O)Cc1cccc2ccccc12", "outcome": "inactive"}
{"molecule": "O=Nc1ccc(Nc2ccccc2)cc1", "AC50": "55 µM (active)"}
{"molecule": "CC(C)=CCC[C@](C)(O)[C@@H]1CC=C(C)CC1", "outcome": "inactive"}
{"molecule": "CCN(CC)c1ccc2c(-c3ccccc3C(=O)O)c3ccc(=[N+](CC)CC)cc-3oc2c1", "outcome": "inactive"}
{"molecule": "CC(=O)[O][Al][O]C(C)=O", "outcome": "inactive"}
{"molecule": "Cc1cccc(Nc2ccccc2C(=O)O)c1C", "outcome": "inactive"}
